PubChem BioAssay (EPA / NIEHS)
The source made the active and inactive calls. Rule for the calls: active = hit-call score of the fitted dose curve at least 0.9, where 1 is the maximum; inactive = score below 0.9.

Read-out: Cytochrome P450 3A7 (Homo sapiens) (UniProt P24462)
Assay: LTEA_HepaRG_CYP3A7: Life Technologies and Expression Analysis (LTEA) Assay for CYP3A7 using HepaRG (AID 2283492)
Details: mRNA level, 48 h; actives raise or lower the signal
Protocol: LTEA_HepaRG is a cell based, multiplexed-readout assay that uses HepaRG, a human liver cell line, with measurements taken at 48 hours after chemical dosing on a 96-well plate.LTEA_HepaRG_CYP3A7 is one of 102 assay component(s) measured in the LTEA HepaRG cell culture assay. It is a marker of NR mediated metabolism/Undifferentiated hepatocyte.Data from the assay component LTEA_HepaRG_CYP3A7 was analyzed into 1 endpoint. This assay endpoint, LTEA_HepaRG_CYP3A7, was analyzed with bidirectional fitting relative to DMSO as the negative control and baseline of activity. Using a type of inducible reporter, measures of mRNA induction for gain or loss-of-signal activity can be used to understand regulation of transcription factor activity. To generalize the intended target to other relatable targets, this assay endpoint is annotated to the cyp intended target family, where the subfamily is xenobiotic metabolism.
A total of 1060 chemcials from the ToxCast library were tested in eight-point concentration-response experiments. Cell culture and cytotoxicity assays were conducted at Thermo Fisher Scientific's Custom Services facility (Madison, WI). A single lot of human HepaRG cells (Thermo Fisher Scientific, Frederick, MD) was used for the cell culture experiments. 96-well format collagen type I coated plates of human HepaRG cells were prepared using established methods. Briefly, cryopreserved HepaRG cells were thawed, plated at a density of approximately 100,000 cells/well in HepaRG Thaw, Plate, and General Purpose media (HPRG770, Thermo Fisher Scientific), and incubated for 48 hours. 0.5% DMSO was selected as vehicle control to balance the requisite need of DMSO in HepaRG cultures to maintain differentiation (for example, baseline metabolism, proportions of hepatocytes vs. cholangiocytes), while enabling further hepatic receptor pathway activation (for example, PXR and CAR) in response to chemical exposure. 48 hours after plating, the culture medium was replaced with HepaRG Serum-Free Incudtion Media. Cells were exposed to each test chemical in duplicate and maintained in CO2 incubators for another 48 hours. Chemical plates were thawed to room temperature and 200x concentrations of treatment groups were prepared. 8-point conentration-reponse curves were made with the highest exposure at 100 uM, followed by half-log dilutions, all in 0.5% DMSO. Each test plate contained variouse controls, induction positive controls (1mM phenobarbital), cytotoxicity positive controls ([…] aflatoxin B1), vehicle controls (0.5% DMSO), and total lysis controls (0.5% DMSO). Cell morphology images were taken using an Essen IncuCyte FLR automated microscope, with six 96-well plates imaged in about 24 minutes. Images were captured and exported and JPEG files. Spent culture media was transfered to black-well plates for the LDH assay, and remaining media was sorted at -80 C for later use. Cells were treated with RLT buffer and frozen until shipped for gene expression analysis. Total RNA was isolated from the cell suspension in 75 uL of Buffer RLT (Qiagen, Germantown, MD 20874) by Quintiles/Expression Analysis (Durham, NC) using a custom isolation procedure. Total RNA from each plate well was transferred to a preamplification plate. Fluidigm's 96.96 Dynamic ArrayTM (Fluidigm, Amsterdam, the Netherlands) technology was used for gene expression analyses by quantitative reverse transcription polymerase chain reaction (qRT-PCR, performed by Quintiles/Expression Analysis, Durham, NC)89. Standard TaqManTM Assays (Applied Biosystems/ThermoFisher Scientific, Foster City, CA) were used to assess the expression of 93 genes selected based on their selectivity and sensitivity to important hepatic receptors known to be modulated by environmental chemicals; importance in human hepatocyte functionality; and hepatotoxicity. […]

Sequence of Cytochrome P450 3A7 (Homo sapiens) (P24462 whole entry, looked up): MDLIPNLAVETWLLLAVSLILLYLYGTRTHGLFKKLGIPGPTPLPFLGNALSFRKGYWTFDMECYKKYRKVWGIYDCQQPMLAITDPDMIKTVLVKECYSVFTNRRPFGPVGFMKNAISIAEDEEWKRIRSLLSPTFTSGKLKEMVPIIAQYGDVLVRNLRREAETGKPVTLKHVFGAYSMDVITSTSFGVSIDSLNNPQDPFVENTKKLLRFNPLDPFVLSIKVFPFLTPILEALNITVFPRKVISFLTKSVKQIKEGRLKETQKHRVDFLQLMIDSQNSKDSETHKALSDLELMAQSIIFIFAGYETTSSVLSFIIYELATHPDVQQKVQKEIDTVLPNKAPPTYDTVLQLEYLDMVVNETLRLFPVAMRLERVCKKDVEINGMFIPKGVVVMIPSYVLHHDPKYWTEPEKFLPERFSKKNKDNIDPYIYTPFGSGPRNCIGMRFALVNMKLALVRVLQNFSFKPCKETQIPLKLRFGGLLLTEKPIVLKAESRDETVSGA

SMILES	outcome	AC50
CCCN(CC)CC1COC2(CCC(C(C)(C)C)CC2)O1 (stereo not given)	inactive	
CCOc1nc(C(Cl)(Cl)Cl)ns1		2.43 µM (active)
CC1(C)C(C=C(Cl)Cl)C1C(=O)OC(C#N)c1cccc(Oc2ccccc2)c1 (stereo not given)	inactive	
COC(=O)NS(=O)(=O)c1ccc(N)cc1	inactive	
COC(=O)NC(=S)Nc1ccccc1NC(=S)NC(=O)OC		4.46 µM (active)
CS(=O)(=O)c1ccc(C(=O)C2C(=O)CCCC2=O)c([N+](=O)[O-])c1	inactive	
Clc1cccc(C(Cl)(Cl)Cl)n1	inactive	
CS(=O)(=O)c1cc(C(F)(F)F)ccc1C(=O)c1cnoc1C1CC1	inactive	
COP(=S)(OC)Oc1ccc([N+](=O)[O-])c(C)c1	inactive	
O=C(O)c1c(Cl)ccc2cc(Cl)cnc12	inactive	
O=C1C2CC=CCC2C(=O)N1SC(Cl)(Cl)Cl (stereo not given)	inactive	
CNC(=O)Oc1cccc2ccccc12	inactive	
OC(c1ccc(Cl)cc1)(c1ccc(Cl)cc1)C(Cl)(Cl)Cl		83.5 µM (active)
O=P(O)(O)CCCl	inactive	
COc1cc(Cl)c(OC)cc1Cl		8.31 µM (active)
COCC(C)N(C(=O)CCl)c1c(C)csc1C (stereo not given)	inactive	
CN/C(=N\[N+](=O)[O-])NCc1cnc(Cl)s1	inactive	
COP(=S)(OC)SCn1nnc2ccccc2c1=O	inactive	
O=C(Nc1ccccc1-c1ccc(Cl)cc1)c1cccnc1Cl	inactive	
CCN(CC)c1nc(C)cc(OP(=S)(OC)OC)n1		8.23 µM (active)

SMILES	outcome	AC50
CC(C)Oc1cccc(NC(=O)c2ccccc2C(F)(F)F)c1	inactive	
CC1(C)C(C(=O)OC(C#N)c2cccc(Oc3ccccc3)c2)C1(C)C (stereo not given)	inactive	
COc1ccc(-c2ccccc2)cc1NNC(=O)OC(C)C	inactive	
CCCCC(C#N)(Cn1cncn1)c1ccc(Cl)cc1 (stereo not given)		3.89 µM (active)
COCc1cnc(C2=NC(C)(C(C)C)C(=O)N2)c(C(=O)O)c1 (stereo not given)	inactive	
CCOP(=O)(OCC)Oc1nc(Cl)c(Cl)cc1Cl		92.1 µM (active)
CCOC(=O)C(C)OC(=O)c1cc(Oc2ccc(C(F)(F)F)cc2Cl)ccc1[N+](=O)[O-] (stereo not given)		5.9 µM (active)
C=C(C)CN(CC)c1c([N+](=O)[O-])cc(C(F)(F)F)cc1[N+](=O)[O-]	inactive	
CC(C)(C)C(=O)C(Oc1ccc(Cl)cc1)n1cncn1 (stereo not given)		12.1 µM (active)
COc1cc(OC)nc(NC(=O)NS(=O)(=O)c2ncccc2OCC(F)(F)F)n1	inactive	
CCNP(=S)(OC)O/C(C)=C/C(=O)OC(C)C (stereo not given)		4.03 µM (active)
CCCC(=NOCC)C1=C(O)CC(CC(C)SCC)CC1=O (stereo not given)	inactive	
CCOP(=S)(OCC)Oc1nc(Cl)n(C(C)C)n1	inactive	
Nc1c(Cl)c(Cl)nc(C(=O)O)c1Cl	inactive	
Cc1ccc(N=CN(C)C=Nc2ccc(C)cc2C)c(C)c1	inactive	
CSC(=O)c1c(C(F)F)nc(C(F)(F)F)c(C(=O)SC)c1CC(C)C		12.6 µM (active)
Cc1cnc(C2=NC(C)(C(C)C)C(=O)N2)c(C(=O)O)c1 (stereo not given)	inactive	
CN=C=S	inactive	
Nc1c(Cl)c(F)nc(OCC(=O)O)c1Cl	inactive	
N#Cc1c[nH]cc1-c1cccc2c1OC(F)(F)O2	inactive	
